According to PubChem BioAssay (EPA / NIEHS):
Inconclusive results are not listed. Activity calls are given as the source filed them. Rule for the calls, unless noted: active = hit-call score of the fitted dose curve at least 0.9, where 1 is the maximum; inactive = score below 0.9.

What was measured:
[1] = biological target: Glucocorticoid receptor (Homo sapiens) (UniProt P04150); experiment: ATG_GR_TRANS: Attagene TRANS-FACTORIAL HepG2 Assay for human Glucocorticoid Receptor (GR) (AID 2282978; active = hit-call score of the fitted dose curve at least 0.9, where 1 is the maximum;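 note: activators score as hits since higher reporter transcript over DMSO is fitted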); settings: HepG2 Attagene TRANS GR reporter, mRNA transcription
In short: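 Measurement of GAL4-UAS-driven reporter mRNA in human HepG2 liver cells 24 h post-dosing, using RT-PCR with fluorescent labelling and capillary electrophoresis; the transfected constructs report exogenous NR-GAL4 chimera activity, fitted upward against DMSO.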

[2] = biological target: Oxysterols receptor LXR-beta (Homo sapiens) (UniProt P55055); experiment: ATG_LXRb_TRANS: Attagene TRANS-FACTORIAL HepG2 Assay for human Liver X Receptor beta (LXRb) (AID 2282981; active = hit-call score of the fitted dose curve at least 0.9, where 1 is the maximum); settings: HepG2 Attagene TRANS GAL4-LXRb reporter, mRNA
In short: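 In this TRANS format, exogenous chimeric NR-Gal4 protein activity, not endogenous factors, drives reporter expression in transfected human HepG2 cells. Exposure lasted 24 h; reporter mRNA was read by fluorescent capillary electrophoresis.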

[3] = ATG_M_06_TRANS: Attagene TRANS-FACTORIAL HepG2 Assay for M06 Transcription Factor (Internal Marker) (AID 2282983; active = hit-call score of the fitted dose curve at least 0.9, where 1 is the maximum); settings: HepG2 Attagene TRANS M06 internal marker reporter
In short: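 Measured by capillary electrophoresis of fluorescently labelled RT-PCR products, this endpoint reflects reporter mRNA in HepG2 cells harbouring exogenous NR-GAL4 reporter constructs after 24 h exposure, with DMSO as baseline.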

[4] = biological target: Nuclear receptor subfamily 4 group A member 2 (Homo sapiens) (UniProt P43354); experiment: ATG_NURR1_TRANS: Attagene TRANS-FACTORIAL HepG2 Assay for human Nuclear Receptor Related Protein 1 (NURR1) (AID 2282985; active = hit-call score of the fitted dose curve at least 0.9, where 1 is the maximum); settings: HepG2 Attagene TRANS reporter, mRNA readout
In short: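 After 24 h chemical dosing, total RNA from transiently transfected HepG2 cells was reverse-transcribed and reporter cDNA PCR-amplified, FAM-labelled and analysed by capillary electrophoresis. Activity fitted in positive direction, DMSO as negative control.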

[5] = biological target: Transcriptional activator Myb (Homo sapiens) (UniProt P10242); experiment: ATG_Myb_CIS: Attagene CIS-FACTORIAL HepG2 Assay for human Myeloblastosis (Myb) Proto-Oncogene Transcription Factor (AID 2282986); settings: HepG2 Attagene CIS-FACTORIAL Myb reporter transcription; actives raise or lower the signal
In short: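 Fluorescence signals from capillary electrophoresis of RT-PCR-amplified reporter cDNA give the read-out. Cells: HepG2 transfected with multiple cis-regulated reporter units. Exposure lasts 24 hours; DMSO defines baseline for gain or loss of signal.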

[6] = biological target: Nuclear respiratory factor 1 (Homo sapiens) (UniProt Q16656); experiment: ATG_NRF1_CIS: Attagene CIS-FACTORIAL HepG2 Assay for human Nuclear Respiratory Factor 1 (NRF1) Orphan Gene (AID 2282987); settings: HepG2 NRF1 cis-element reporter, Attagene multiplex; actives raise or lower the signal
In short: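 Transcriptional reporter readout, one component of a 52-endpoint multiplexed HepG2 panel. Exposure 24 h; mRNA detected via RT-PCR and fluorescent capillary electrophoresis; fitting in both directions against DMSO.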

[7] = ATG_NFI_CIS: Attagene CIS-FACTORIAL HepG2 Assay for human Nuclear Factor I (NFI) (AID 2282989); settings: HepG2 cis-regulatory reporter, NFI response element transcription; actives raise or lower the signal
In short: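 Transfected HepG2 liver cells, exposed 24 h, supplied total RNA for oligo(dT) reverse transcription and reporter-specific PCR. Labelled, HpaI-cut fragments were sized by capillary electrophoresis; DMSO set the baseline for bidirectional fitting.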

[8] = biological target: Myc proto-oncogene protein (Homo sapiens) (UniProt P01106); experiment: ATG_Myc_CIS: Attagene CIS-FACTORIAL HepG2 Assay for human Myelocytomatosis (Myc) Proto-Oncogene Transcription Factor (AID 2282990); settings: HepG2, Attagene cis-reporter transcription factor activity; actives raise or lower the signal
In short: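 DMSO-normalised, bidirectionally fitted reporter mRNA signal. HepG2 cells transfected with cis reporter constructs, treated 24 h; transcripts detected by RT-PCR, 6-FAM primer extension and CE.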

[9] = ATG_NF_kB_CIS: Attagene CIS-FACTORIAL HepG2 Assay for human Nuclear Factor Kappa B (NF-kB) (AID 2282991); settings: HepG2 Attagene cis-factorial NF-kB reporter mRNA; actives raise or lower the signal
In short: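 HepG2, transient multi-reporter transfection, cis promoter elements (endogenous TFs). 24 h exposure. Total RNA → RT → PCR → 6-FAM label → HpaI → CE. Gain/loss vs DMSO.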

[10] = ATG_NRF2_ARE_CIS: Attagene CIS-FACTORIAL HepG2 Assay for human Nuclear Factor Erythroid 2 Related Factor 2 (NFR2) response to Antioxidant Response Elements (ARE) (AID 2282992); settings: HepG2 Attagene ARE/NRF2 reporter, transcription factor activity; actives raise or lower the signal;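 for AC50: reporter mRNA level measured by RT-PCR and capillary electrophoresis fluorescence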
In short: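 HepG2 cells transiently transfected with multiplexed cis-regulated reporter transcription units measure endogenous transcription factor activity. Reporter mRNA at 24 h is quantified by RT-PCR, fluorescent labelling and capillary electrophoresis, with bidirectional fitting relative to DMSO.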

[11] = ATG_Oct_MLP_CIS: Attagene CIS-FACTORIAL HepG2 Assay for human Octamer-Binding Transcription Factor (Oct) (AID 2282993); settings: HepG2 Attagene cis-factorial Oct reporter, mRNA; actives raise or lower the signal
In short: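 Using HepG2 cells bearing transfected cis-reporter constructs, mRNA induction was read after 24 h by fluorescent RT-PCR and capillary electrophoresis, with DMSO defining baseline for gain- or loss-of-signal fits.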

[12] = biological target: Cellular tumor antigen p53 (Homo sapiens) (UniProt P04637); experiment: ATG_p53_CIS: Attagene CIS-FACTORIAL HepG2 Assay for human p53 Transcription Factor (AID 2282994); settings: HepG2 p53 cis-element reporter, Attagene mRNA; actives raise or lower the signal
In short: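 HepG2 cells transiently transfected with multiplexed cis-regulated reporter transcription units read endogenous TF activity. After 24 h compound exposure, reporter mRNA was quantified by RT-PCR, fluorescent labelling, HpaI digestion and capillary electrophoresis; bidirectional fits versus DMSO baseline.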

[13] = BSK_3C_TissueFactor: BioMAP Diversity Plus: 3C Assay for Tissue Factor Biomarker Activity (AID 2282997); settings: BioMAP 3C HUVEC, tissue factor biomarker readout; actives raise or lower the signal
In short: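 Values derive from bidirectional curve fitting against DMSO of Tissue Factor ELISA signals, taken 24 h after dosing primary human umbilical vein endothelial cells.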

[14] = BSK_3C_VCAM1: BioMAP Diversity Plus: 3C Assay for Vascular cell adhesion molecule 1 (VCAM1) Biomarker Activity (AID 2282999); settings: BioMAP 3C HUVEC, VCAM1 ELISA, cytokine-stimulated; actives raise or lower the signal
In short: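 Human umbilical vein endothelial cells were dosed with compound for 24 h, after which cell-surface VCAM-1 was quantified by ELISA. Bidirectional curve fitting used DMSO as negative control and activity baseline.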

[15] = biological target: Oxysterols receptor LXR-alpha (Homo sapiens) (UniProt Q13133); experiment: ATG_LXRa_TRANS: Attagene TRANS-FACTORIAL HepG2 Assay for human Liver X Receptor alpha (LXRa) (AID 2282980; active = hit-call score of the fitted dose curve at least 0.9, where 1 is the maximum); settings: HepG2 Attagene TRANS reporter, LXRa transactivation
In short: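 Transient HepG2 transfectants, 24 h dosing, RT-PCR/CE mRNA reporter quantitation; gain-of-signal vs DMSO.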

[16] = ATG_M_32_TRANS: Attagene TRANS-FACTORIAL HepG2 Assay for M32 Transcription Factor (Internal Marker) (AID 2282984; active = hit-call score of the fitted dose curve at least 0.9, where 1 is the maximum;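 note: transcript level of a background control reporter unit measured by RT-PCR and capillary electrophoresis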); settings: HepG2 Attagene TRANS M32 internal marker reporter
In short: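 Human hepatoma HepG2, transient MRTU transfection, 24 h treatment. RNA → RT-PCR → fluorescent primer extension → HpaI digest (2 h, 37 C) → CE. Positive-direction fit vs DMSO.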

[17] = biological target: Hepatocyte nuclear factor 4-alpha (Homo sapiens) (UniProt P41235); experiment: ATG_HNF4a_TRANS: Attagene TRANS-FACTORIAL HepG2 Assay for human Hepatocyte Nuclear Factor 4 alpha (HNF4a) (AID 2282982; active = hit-call score of the fitted dose curve at least 0.9, where 1 is the maximum); settings: HepG2 HNF4a transactivation reporter, mRNA readout
In short: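 Cells used were human HepG2, transiently carrying GAL4-UAS reporter units read out against exogenous NR-GAL4 chimeras. Reporter transcript levels after 24 h dosing were quantified by fluorescent RT-PCR and capillary electrophoresis.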

Nuclear receptor subfamily 4 group A member 2 (Homo sapiens), sequence (P43354 whole entry, looked up): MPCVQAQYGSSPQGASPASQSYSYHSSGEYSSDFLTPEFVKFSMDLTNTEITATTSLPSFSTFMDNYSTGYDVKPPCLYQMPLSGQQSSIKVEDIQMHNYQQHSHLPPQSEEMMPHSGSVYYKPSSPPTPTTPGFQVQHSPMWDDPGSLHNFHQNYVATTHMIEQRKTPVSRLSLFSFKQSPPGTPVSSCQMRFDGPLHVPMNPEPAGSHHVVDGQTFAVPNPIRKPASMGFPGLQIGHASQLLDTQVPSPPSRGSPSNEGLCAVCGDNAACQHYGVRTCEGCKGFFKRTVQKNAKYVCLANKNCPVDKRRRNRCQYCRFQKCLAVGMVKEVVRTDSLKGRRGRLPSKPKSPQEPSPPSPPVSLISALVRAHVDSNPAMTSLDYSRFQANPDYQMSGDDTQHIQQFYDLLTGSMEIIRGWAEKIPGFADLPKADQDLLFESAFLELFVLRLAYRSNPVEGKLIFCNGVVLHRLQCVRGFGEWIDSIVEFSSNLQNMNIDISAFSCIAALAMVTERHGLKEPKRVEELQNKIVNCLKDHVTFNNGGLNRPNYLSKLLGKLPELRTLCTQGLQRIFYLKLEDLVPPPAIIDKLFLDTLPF
Hepatocyte nuclear factor 4-alpha (Homo sapiens), sequence (P41235 whole entry, looked up, the tested form may be a part): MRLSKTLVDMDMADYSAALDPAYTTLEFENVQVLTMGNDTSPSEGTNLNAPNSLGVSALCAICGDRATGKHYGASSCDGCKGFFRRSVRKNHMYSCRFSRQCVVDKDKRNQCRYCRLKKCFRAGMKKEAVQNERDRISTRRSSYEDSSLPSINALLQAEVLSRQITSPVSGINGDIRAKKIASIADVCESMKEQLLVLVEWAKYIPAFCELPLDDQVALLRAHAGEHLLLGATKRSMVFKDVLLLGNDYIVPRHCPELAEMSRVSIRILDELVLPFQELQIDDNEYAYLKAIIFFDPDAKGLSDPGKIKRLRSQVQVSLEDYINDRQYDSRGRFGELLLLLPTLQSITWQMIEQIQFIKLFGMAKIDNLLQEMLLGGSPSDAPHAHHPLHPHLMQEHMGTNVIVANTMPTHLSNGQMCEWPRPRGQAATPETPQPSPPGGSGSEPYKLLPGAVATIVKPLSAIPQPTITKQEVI
Cellular tumor antigen p53 (Homo sapiens), sequence (P04637 whole entry, looked up): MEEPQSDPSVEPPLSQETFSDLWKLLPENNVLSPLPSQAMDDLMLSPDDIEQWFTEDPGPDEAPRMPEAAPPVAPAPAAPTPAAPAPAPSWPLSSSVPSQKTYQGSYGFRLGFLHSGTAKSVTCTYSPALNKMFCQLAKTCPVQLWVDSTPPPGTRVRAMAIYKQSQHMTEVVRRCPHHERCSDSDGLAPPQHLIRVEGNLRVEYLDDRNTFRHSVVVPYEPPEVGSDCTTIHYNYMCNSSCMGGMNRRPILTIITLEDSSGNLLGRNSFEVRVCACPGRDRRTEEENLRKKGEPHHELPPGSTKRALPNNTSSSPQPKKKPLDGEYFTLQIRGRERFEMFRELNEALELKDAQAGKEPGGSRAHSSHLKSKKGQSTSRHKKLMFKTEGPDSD
Transcriptional activator Myb (Homo sapiens), sequence (P10242 whole entry, looked up): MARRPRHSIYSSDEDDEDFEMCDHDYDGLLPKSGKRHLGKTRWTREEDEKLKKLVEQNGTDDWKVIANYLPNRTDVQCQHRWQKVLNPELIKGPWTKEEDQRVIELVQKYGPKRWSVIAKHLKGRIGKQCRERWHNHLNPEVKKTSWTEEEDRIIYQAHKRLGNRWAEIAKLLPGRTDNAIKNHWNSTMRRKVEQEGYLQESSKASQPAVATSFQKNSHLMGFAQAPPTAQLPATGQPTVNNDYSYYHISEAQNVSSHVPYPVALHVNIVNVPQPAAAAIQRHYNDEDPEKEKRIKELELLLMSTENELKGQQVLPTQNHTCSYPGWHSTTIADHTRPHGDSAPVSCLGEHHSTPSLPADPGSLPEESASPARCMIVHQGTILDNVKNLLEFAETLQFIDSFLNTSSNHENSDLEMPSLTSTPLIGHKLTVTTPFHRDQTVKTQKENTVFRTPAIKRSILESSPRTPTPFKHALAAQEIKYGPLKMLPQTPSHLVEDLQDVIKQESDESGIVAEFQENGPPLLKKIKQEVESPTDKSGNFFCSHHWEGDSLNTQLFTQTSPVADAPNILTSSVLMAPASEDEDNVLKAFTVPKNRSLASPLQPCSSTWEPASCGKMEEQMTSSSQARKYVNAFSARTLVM
Glucocorticoid receptor (Homo sapiens), sequence (P04150 whole entry, looked up, the tested form may be a part): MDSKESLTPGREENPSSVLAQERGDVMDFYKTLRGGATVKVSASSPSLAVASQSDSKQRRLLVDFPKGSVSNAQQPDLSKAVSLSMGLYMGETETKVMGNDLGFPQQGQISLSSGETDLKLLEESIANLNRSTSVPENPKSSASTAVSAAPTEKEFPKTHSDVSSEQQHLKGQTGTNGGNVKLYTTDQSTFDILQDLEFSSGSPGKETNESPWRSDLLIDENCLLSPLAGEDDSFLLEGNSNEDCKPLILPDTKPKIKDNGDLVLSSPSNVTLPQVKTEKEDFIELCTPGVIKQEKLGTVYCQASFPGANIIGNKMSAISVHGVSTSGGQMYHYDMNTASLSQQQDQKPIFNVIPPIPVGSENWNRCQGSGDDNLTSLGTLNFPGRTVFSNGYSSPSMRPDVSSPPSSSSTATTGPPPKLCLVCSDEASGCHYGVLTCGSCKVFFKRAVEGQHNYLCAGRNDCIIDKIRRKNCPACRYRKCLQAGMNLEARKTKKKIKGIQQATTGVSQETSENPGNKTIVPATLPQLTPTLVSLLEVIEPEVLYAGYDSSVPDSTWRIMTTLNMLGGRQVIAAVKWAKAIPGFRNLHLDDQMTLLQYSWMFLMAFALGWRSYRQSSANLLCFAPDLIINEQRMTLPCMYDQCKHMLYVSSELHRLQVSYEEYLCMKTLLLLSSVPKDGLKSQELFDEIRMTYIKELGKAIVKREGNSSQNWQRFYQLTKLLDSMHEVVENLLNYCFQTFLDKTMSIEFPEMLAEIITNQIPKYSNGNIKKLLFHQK
Oxysterols receptor LXR-alpha (Homo sapiens), sequence (Q13133 whole entry, looked up): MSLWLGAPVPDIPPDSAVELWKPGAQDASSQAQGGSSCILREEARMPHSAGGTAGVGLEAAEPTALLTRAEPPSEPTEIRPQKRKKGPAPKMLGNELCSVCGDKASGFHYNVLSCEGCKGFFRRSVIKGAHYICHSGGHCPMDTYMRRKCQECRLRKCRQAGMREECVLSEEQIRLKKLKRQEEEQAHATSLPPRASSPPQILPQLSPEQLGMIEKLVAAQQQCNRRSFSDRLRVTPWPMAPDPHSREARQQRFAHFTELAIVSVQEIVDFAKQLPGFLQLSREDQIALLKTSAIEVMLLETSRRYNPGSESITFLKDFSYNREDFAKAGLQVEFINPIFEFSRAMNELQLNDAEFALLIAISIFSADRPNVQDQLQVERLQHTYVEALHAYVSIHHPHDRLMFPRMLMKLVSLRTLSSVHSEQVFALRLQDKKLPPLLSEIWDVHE
Myc proto-oncogene protein (Homo sapiens), sequence (P01106 whole entry, looked up): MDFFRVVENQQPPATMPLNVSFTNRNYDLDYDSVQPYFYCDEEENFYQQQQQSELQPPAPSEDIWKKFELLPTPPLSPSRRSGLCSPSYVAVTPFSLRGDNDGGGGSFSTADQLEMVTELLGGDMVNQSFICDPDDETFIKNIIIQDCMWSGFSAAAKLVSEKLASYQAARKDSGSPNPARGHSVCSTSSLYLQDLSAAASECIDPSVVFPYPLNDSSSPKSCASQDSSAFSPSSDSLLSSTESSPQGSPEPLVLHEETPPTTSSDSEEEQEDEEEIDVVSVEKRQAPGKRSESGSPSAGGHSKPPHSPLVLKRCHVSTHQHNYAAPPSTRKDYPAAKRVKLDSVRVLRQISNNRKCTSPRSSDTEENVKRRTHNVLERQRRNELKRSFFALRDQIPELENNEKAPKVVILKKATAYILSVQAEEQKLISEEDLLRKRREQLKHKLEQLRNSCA
Oxysterols receptor LXR-beta (Homo sapiens), sequence (P55055 whole entry, looked up, the tested form may be a part): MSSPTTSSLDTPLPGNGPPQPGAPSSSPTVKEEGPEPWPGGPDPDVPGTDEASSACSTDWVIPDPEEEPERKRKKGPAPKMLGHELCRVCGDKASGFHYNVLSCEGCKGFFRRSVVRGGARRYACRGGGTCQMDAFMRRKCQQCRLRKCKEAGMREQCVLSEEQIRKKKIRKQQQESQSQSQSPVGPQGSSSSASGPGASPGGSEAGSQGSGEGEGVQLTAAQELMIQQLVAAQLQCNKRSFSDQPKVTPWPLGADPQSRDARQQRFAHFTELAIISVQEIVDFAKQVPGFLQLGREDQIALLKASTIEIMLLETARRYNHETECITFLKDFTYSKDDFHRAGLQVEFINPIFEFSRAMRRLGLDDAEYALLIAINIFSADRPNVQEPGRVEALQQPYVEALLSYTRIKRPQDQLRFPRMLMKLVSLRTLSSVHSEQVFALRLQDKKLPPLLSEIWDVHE
Nuclear respiratory factor 1 (Homo sapiens), sequence (Q16656 whole entry, looked up): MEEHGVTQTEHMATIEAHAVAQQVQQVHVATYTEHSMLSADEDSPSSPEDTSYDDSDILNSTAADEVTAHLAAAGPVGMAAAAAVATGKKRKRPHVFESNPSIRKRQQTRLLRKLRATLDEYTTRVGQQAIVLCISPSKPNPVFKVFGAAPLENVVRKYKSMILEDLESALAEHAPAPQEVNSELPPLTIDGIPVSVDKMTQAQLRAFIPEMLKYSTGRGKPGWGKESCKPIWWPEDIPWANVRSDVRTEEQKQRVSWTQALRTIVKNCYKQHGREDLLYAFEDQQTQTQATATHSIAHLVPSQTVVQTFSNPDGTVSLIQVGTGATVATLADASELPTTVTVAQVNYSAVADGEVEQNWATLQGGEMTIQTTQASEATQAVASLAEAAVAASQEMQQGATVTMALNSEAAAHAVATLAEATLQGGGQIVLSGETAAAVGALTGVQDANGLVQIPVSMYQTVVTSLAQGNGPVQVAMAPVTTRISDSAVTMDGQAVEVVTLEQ

CC(C)(C)c1cccc(O)c1
outcome [1]: inactive | outcome [2]: inactive | outcome [3]: inactive | outcome [4]: inactive | outcome [5]: inactive | outcome [6]: inactive | outcome [7]: inactive | outcome [8]: inactive | outcome [9]: inactive | outcome [10]: inactive | outcome [11]: inactive | outcome [12]: inactive | outcome [13]: inactive | outcome [14]: inactive

CCCCCCCCCCCCN1CCOCC1
outcome [1]: inactive | outcome [15]: inactive | outcome [2]: inactive | outcome [5]: inactive | AC50 [6]: 59.8 µM (active) | outcome [7]: inactive | outcome [8]: inactive | outcome [9]: inactive | AC50 [10]: 33.4 µM (active) | AC50 [11]: 45.4 µM (active) | outcome [12]: inactive

Nc1ccc(N)c([N+](=O)[O-])c1
outcome [1]: inactive | outcome [2]: inactive | outcome [16]: inactive | outcome [5]: inactive | outcome [8]: inactive | outcome [11]: inactive | outcome [12]: inactive | outcome [13]: inactive | outcome [14]: inactive

CC/C=C\CCOC(=O)C(C)C
outcome [1]: inactive | outcome [2]: inactive | outcome [17]: inactive | outcome [5]: inactive | outcome [6]: inactive | outcome [7]: inactive | outcome [8]: inactive | outcome [9]: inactive | outcome [10]: inactive | outcome [11]: inactive | outcome [12]: inactive

CC(C)COC(=O)c1ccccc1O
outcome [1]: inactive | outcome [15]: inactive | outcome [3]: inactive | outcome [16]: inactive | outcome [4]: inactive | outcome [5]: inactive | outcome [6]: inactive | outcome [7]: inactive | outcome [8]: inactive | outcome [9]: inactive | outcome [10]: inactive | outcome [11]: inactive | outcome [12]: inactive

CC(C)N(c1ccccc1)C(C)C
outcome [1]: inactive | outcome [2]: inactive | outcome [17]: inactive | outcome [3]: inactive | outcome [4]: inactive | outcome [5]: inactive | outcome [6]: inactive | outcome [7]: inactive | outcome [8]: inactive | outcome [9]: inactive | outcome [10]: inactive

CCCCCCCCCCCCCCCCCC(=O)OCCCCCCCCCCCCCC(C)C
outcome [1]: inactive | outcome [2]: inactive | outcome [17]: inactive | outcome [5]: inactive | outcome [6]: inactive | outcome [7]: inactive | outcome [8]: inactive | outcome [9]: inactive | outcome [10]: inactive | outcome [11]: inactive | outcome [12]: inactive

NC(N)=S
outcome [1]: inactive | outcome [15]: inactive | outcome [17]: inactive | outcome [3]: inactive | outcome [16]: inactive | outcome [5]: inactive | outcome [7]: inactive | outcome [8]: inactive | outcome [10]: inactive | outcome [11]: inactive

CC(=N[Si](C)(C)C)O[Si](C)(C)C
outcome [1]: inactive | outcome [2]: inactive | outcome [17]: inactive | outcome [16]: inactive | outcome [5]: inactive | outcome [6]: inactive | outcome [7]: inactive | outcome [8]: inactive | outcome [9]: inactive | outcome [10]: inactive | outcome [11]: inactive | outcome [12]: inactive

CC(CCO)CC(C)(C)C (stereo unspecified)
outcome [1]: inactive | outcome [15]: inactive | outcome [17]: inactive | outcome [3]: inactive | outcome [16]: inactive | outcome [4]: inactive | outcome [5]: inactive | outcome [6]: inactive | outcome [7]: inactive | outcome [8]: inactive | outcome [9]: inactive | outcome [10]: inactive | outcome [11]: inactive | outcome [12]: inactive
